These results are taken from PubChem BioAssay (Tox21).

Results filed as inconclusive are left out. The source made the active and inactive calls. Calls follow the shape of the dose curve; as a rule, active = well fitted activation curve with a large enough effect in the signal ratio in the repeat runs (not every such curve was filed as active); inconclusive = weak or mixed curves, or effect the other way; inactive = no such curve, though single readings can be large or run the other way; the % refers to the signal ratio.
% is scaled to controls: 0 for no effect and ±100 for the full control effect; potency is read from the fitted curve at half-maximal effect.

The target in the test is Glucocorticoid receptor (Homo sapiens) (UniProt P04150). In words: qHTS assay to identify small molecule agonists of the glucocorticoid receptor (GR) signaling pathway (AID 720691). Conditions: GR-bla HeLa, beta-lactamase reporter ratio, 18 h; series mostly up to 62.4 µM; activation: at the top concentration. An excerpt: U.S. Tox21 Program National Center for Advancing Translational Sciences [NCATS] NIH Chemical Genomics Center [NCGC] U.S. Environmental Protection Agency [EPA] National Institutes of Environmental Health Sciences [NIEHS] National Toxicology Program [NTP] U.S. Food and Drug Administration [FDA] Tox21 Assay Overview: The Glucocorticoid receptor (GR) is one of the members of the nuclear receptor family of ligand-dependent transcription factors. GR plays a critical role in carbohydrate, protein and lipid metabolisms and programmed cell death. CellSensor GR-bla HeLa cell line (Invitrogen) contains a beta-lactamase reporter gene under the control of the glucocorticoid response element stably integrated into HeLa cells, a cervical cancer cell line that expresses glucocorticoid receptor. The activation of the reporter gene under culture conditions can be detected by fluorescence intensity. This cell line has been used to screen the Tox21 10K compound library and to identify the compounds that activate the GR signaling.
Glucocorticoid receptor (Homo sapiens), sequence (P04150 whole entry, looked up): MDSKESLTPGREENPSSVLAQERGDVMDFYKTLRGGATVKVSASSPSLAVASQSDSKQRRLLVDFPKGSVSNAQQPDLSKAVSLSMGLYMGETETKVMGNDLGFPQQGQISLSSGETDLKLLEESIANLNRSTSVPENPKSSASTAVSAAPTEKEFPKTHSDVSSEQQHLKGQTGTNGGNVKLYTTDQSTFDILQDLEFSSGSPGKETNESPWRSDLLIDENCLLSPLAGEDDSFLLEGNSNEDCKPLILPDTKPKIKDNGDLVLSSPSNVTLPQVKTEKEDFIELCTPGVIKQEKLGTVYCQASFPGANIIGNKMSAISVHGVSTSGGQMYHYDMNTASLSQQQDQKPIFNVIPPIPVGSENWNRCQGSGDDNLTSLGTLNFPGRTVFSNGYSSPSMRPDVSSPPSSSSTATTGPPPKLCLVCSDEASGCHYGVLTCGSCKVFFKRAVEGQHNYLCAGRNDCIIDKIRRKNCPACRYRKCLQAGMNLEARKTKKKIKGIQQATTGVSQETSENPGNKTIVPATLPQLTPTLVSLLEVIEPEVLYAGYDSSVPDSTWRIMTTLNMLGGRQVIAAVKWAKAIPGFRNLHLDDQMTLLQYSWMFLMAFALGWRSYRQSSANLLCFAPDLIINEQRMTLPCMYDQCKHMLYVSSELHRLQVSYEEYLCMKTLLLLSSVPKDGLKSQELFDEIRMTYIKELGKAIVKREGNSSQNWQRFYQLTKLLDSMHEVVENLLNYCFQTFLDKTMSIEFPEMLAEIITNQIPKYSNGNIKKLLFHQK
Tox21 Assay Protocol Summary: The GR-bla HeLa cells were dispensed at 1500 cells/6 ul/well in 1536-well black wall/clear bottom plates using a Multidrop Combi (ThermoFisher Scientific, Waltham, MA) dispenser. After the assay plates were incubated at a 37 C/5% CO2 incubator for 4 hours, 23 nL of compounds dissolved in DMSO, positive controls or DMSO only was transferred to the assay plate by a pintool station (Kalypsys, San Diego, CA). The plates were incubated at 37 C for 18 hours. After 1 uL of LiveBLAzerTM B/G FRET substrate was added using a Flying Reagent Dispenser (Aurora Discovery, San Diego, CA), the plates were incubated at room temperature for 2 hours, and fluorescence intensity was measured by an Envision plate reader (PerkinElmer, Shelton, CT).
In the case of `NC[C@H]1O[C@H](O[C@H]2[C@H](O)[C@@H](O[C@H]3O[C@H](CO)[C@@H](O)[C@H](N)[C@H]3O)[C@H](N)C[C@@H]2N)[C@H](O)[C@@H](O)[C@@H]1O`, the Potency result was “inactive”.
As for `CCN(CCO)CCCC(C)Nc1ccnc2cc(Cl)ccc12` (stereo not given), the “activation” value was 0.807% (inactive).
The same measure, in the same setting: the value for `O=[N+]([O-])c1cc[n+]([O-])cc1` was 0.0176% (inactive).
On the same count and under the same terms, under `COc1ccccc1OC(=O)Oc1ccccc1OC` stands -4.76% (inactive).
On the same count and under the same terms, the value for `CCN(CC)C(C)CN1c2ccccc2Sc2ccccc21` (stereo not given) was -0.857% [at 29.2 µM] (inactive); that for `O=C(O)C1CCC(C(=O)O)CC1` (stereo not given) was -0.477% (inactive); that for `Oc1ccc(O)c2c(O)cccc12` was -1.99% (inactive).
With `Oc1ccc(Cc2ccccc2)cc1`, the “activation” value was -6.76% (inactive).
On the same count and under the same terms, the value for `CC(=O)c1c(C)c([N+](=O)[O-])c(C(C)(C)C)c([N+](=O)[O-])c1C` was -0.0535% (inactive); that for `NCc1ccccc1` was 1.63% (inactive).
On the same count and under the same terms, the value for `C=CC(C)(CCC=C(C)C)OC(=O)c1ccccc1` (stereo not given) was 0.423% (inactive); that for `CC(=O)N(O)CCCCCNC(=O)CCC(=O)N(O)CCCCCNC(=O)CCC(=O)N(O)CCCCCN` was -2.65% [at 29.2 µM] (inactive).
As to `Cn1c(=O)c2c(ncn2CC(O)CO)n(C)c1=O` (stereo not given), the “activation” value is -0.11% [at 29.2 µM] (inactive).
On the same count and under the same terms, under `COC(Cc1ccccc1)OC` stands 2.01% (inactive).
On the same count and under the same terms, under `O=C(NN1CCCC1)NS(=O)(=O)c1ccc(Cl)cc1` stands -1.14% (inactive); under `CCCC(=O)OCC`, -1.49% (inactive); under `O=C(Cl)c1c(Cl)cccc1Cl`, -3.08% [at 79.2 µM] (inactive).
`CCCCOC(=O)/C=C\C(=O)OCCCC`: the “activation” value is 3.08% [at 79.2 µM] (inactive).
Same read-out and setting: under `CN(C)CCCOc1nn(Cc2ccccc2)c2ccccc12` stands -2.94% [at 29.2 µM] (inactive).
Consider `CCc1nn(C2CCCCC2)c2cc(C3(C#N)CCC(C(=O)O)CC3)ccc12` (stereo not given), for which the “activation” value is -1.9% (inactive).
Same read-out and setting: the value for `CC1CCc2cc(F)cc3c(=O)c(C(=O)O)cn1c23` (stereo not given) was 0.674% (inactive).
Same read-out and setting: under `COC(=O)C(C)=O` stands -1.11% [at 79.2 µM] (inactive); under `CN1CCN(C2=Nc3ccccc3Sc3ccc(Cl)cc32)CC1`, -1.93% (inactive).
As for `CC(=O)[C@@]1(O)CC[C@H]2[C@@H]3C[C@H](C)C4=CC(=O)CC[C@]4(C)[C@H]3CC[C@@]21C`, the Potency is 84.9 nM (active).
Consider `CCCCC(CC)COCCCN` (stereo not given), for which the “activation” value was -2.5% (inactive).
Turning to `O=C(O)Cc1cc(I)c(Oc2ccc(O)c(I)c2)c(I)c1`, the Potency result is “inactive”.
`O=C(O)Cn1c(C(=O)Nc2nc(-c3ccccc3Cl)cs2)cc2ccccc21`: the “activation” value was -7.45% (inactive).
`CC(=O)/C(C)=C/C1C(C)=CCCC1(C)C` (stereo not given): the “activation” value was -0.304% (inactive).
Still for that read-out and setting: under `C=CCCCCCC` stands 0.749% (inactive); under `CCCCCCCCN(C)C`, 1.33% (inactive).
As for `CC(C)(C)c1ccc(OCC2CO2)cc1` (stereo not given), the “activation” value is -3.18% [at 79.2 µM] (inactive).
On the same count and under the same terms, under `Cn1sccc1=O` stands 7.98% (inactive).
For the molecule `O=C(Nc1ccccc1)OCC(CN1CCCCC1)OC(=O)Nc1ccccc1` (stereo not given), the “activation” value is -4.79% [at 29.2 µM] (inactive).
The same measure, in the same setting: the value for `CN(C)CC/C=C1\c2ccccc2COc2ccccc21` was -0.0298% (inactive); that for `NC1CCN(c2nc3c(cc2F)c(=O)c(C(=O)O)cn3-c2ccc(F)cc2F)C1` (stereo not given) was 0.51% (inactive); that for `CCCC(C)C` was -0.953% [at 79.2 µM] (inactive).
Take `CN(C)C/C=C(/c1ccc(Br)cc1)c1cccnc1`: the “activation” value was -0.625% (inactive).
Same read-out and setting: under `CC(C)(C)c1cc(CO)cc(C(C)(C)C)c1O` stands -4.68% [at 79.2 µM] (inactive).
Regarding `Nc1nc(N)c2nc(CNc3ccc(C(=O)N[C@@H](CCC(=O)O)C(=O)O)cc3)cnc2n1`, the “activation” value was 0.0643% (inactive).
Take `CC(Cc1cccc(C(F)(F)F)c1)NCCOC(=O)c1ccccc1` (stereo not given): the “activation” value is 4.86% (inactive).
